Compound activity from PubChem.
HepG2 tox – counter-screen for TGF-b inhibitors: cytotoxicity in HepG2 cells; Potency, µM (titrated, usually from 46.1 µM), for the others: top-dose activity change, negative = cytotoxicity, hits mostly cytotoxic; HepG2 CAGA-GFP viability, ATP luminescence, 18 h; 0.76% of 410,000 active; also: potency is read from the fitted curve at half-maximal effect
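HepG2 CAGA-GFP cells (1000/well, DMEM with 1% FBS) received compound, then TGF-beta at 500 pg/mL final, and were incubated 18 hours at 37 degrees C. Viability was read by CellTiter-Glo luminescence. Media-only wells were set as complete cell-killing and DMSO as no toxicity.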
DT40 TDP1 CPT – DT40-hTDP1 cell growth loss with CPT; chicken DT40 Tdp1-/-;hTDP1 cells + 20 nM CPT, ATP luminescence, 48 h; 12% of 420,000 active; Potency, µM (series often up to 46.2 µM), inactives show top-dose activity change, negative = growth inhibition, actives largely listed as inhibitors; AID 686979; also: potency is read from the fitted curve at half-maximal effect; % is scaled to controls: 0 for no effect and ±100 for the full control effect; nearly all actives have a fitted effect of over 55% in size
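Chicken DT40 Tdp1-/- cells stably complemented with human TDP1 were seeded at 400 cells/well in medium containing 20 nM camptothecin, exposed to pin-transferred compounds, and grown at 37 °C for at least 48 hr. Viability was read as ATP luminescence.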
IL1B secr inh – inflammasome signaling inhibition, IL-1 beta readout | THP-1 LPS/ATP IL-1B secretion, AlphaLISA, 16 h; active compounds read low | activity change, % at 57.5 µM | 4.7% of 360,000 active; in the data active = activity change below about -50%; inconclusive = mostly about -30% to -49%; also: % is scaled to controls: 0 for no effect and ±100 for the full control effect
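Secreted IL-1B measured by AlphaLISA bead assay after 16 h compound exposure of THP-1 cells; compounds (final up to 57.5 uM) added 1 h before LPS (250 ng/mL) and ATP (1.25 mM) stimulation; lower signal means less secretion.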
TDP1 cell noCPT – qHTS for Inhibitors of human tyrosyl-DNA phosphodiesterase 1 (TDP1): qHTS in cells in absence of CPT | DT40 Tdp1-/- hTDP1 cells, no CPT, ATP luminescence, 48 h | Potency, µM (highest dose often 46.2 µM), for the others: at the highest dose activity change, negative = growth inhibition, actives largely listed as inhibitors | 15% of 420,000 active | AID 686978, 2013; also: potency is read from the fitted curve at half-maximal effect; % is scaled to controls: 0 for no effect and ±100 for the full control effect; nearly all actives have a fitted effect of over 55% in size
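Cells were dispensed at 400 per well, compounds added by pin tool, plates incubated ≥48 hr at 37 °C, then CellTiter-Glo added for 30 min at room temperature before luminescence reading. Line: DT40 Tdp1-/- complemented with hTDP1; camptothecin omitted.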
TGFb SMAD3 inh – blocks TGF-b signaling; HepG2 CAGA-GFP TGF-b/SMAD3 reporter, GFP fluorescence, 18 h; TGF-beta stimulated, 500 pg/mL final; Potency, µM (titrated, usually from 46.1 µM), without a hit: top-dose activity, negative = inhibition, usual class: inhibitors; 1.2% of 410,000 active; AID 588855; also: potency is read from the fitted curve at half-maximal effect; % is scaled to controls: 0 for no effect and ±100 for the full control effect; nearly all actives have a fitted effect of over 65% in size
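First, reporter cells (HEPG2 CAGA-GFP) rested 2 h at 37 degrees C. Next, compounds were pinned in and TGF-beta added to 500 pg/mL final. After 18 h, GFP was imaged per cell and summed per well.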
TDP1 inh – blocks human tyrosyl-DNA phosphodiesterase 1 | Q9NUW8 | recombinant TDP1, AlphaScreen DNA substrate cleavage | Potency, µM (top dose mostly 130 µM), inactives show at the top dose activity change, negative = inhibition, usual class: inhibitors | 0.28% of 350,000 active | AID 485290; also: potency is read from the fitted curve at half-maximal effect; % is scaled to controls: 0 for no effect and ±100 for the full control effect; nearly all actives have a fitted effect of over 40% in size
Target sequence (Q9NUW8 whole entry, looked up): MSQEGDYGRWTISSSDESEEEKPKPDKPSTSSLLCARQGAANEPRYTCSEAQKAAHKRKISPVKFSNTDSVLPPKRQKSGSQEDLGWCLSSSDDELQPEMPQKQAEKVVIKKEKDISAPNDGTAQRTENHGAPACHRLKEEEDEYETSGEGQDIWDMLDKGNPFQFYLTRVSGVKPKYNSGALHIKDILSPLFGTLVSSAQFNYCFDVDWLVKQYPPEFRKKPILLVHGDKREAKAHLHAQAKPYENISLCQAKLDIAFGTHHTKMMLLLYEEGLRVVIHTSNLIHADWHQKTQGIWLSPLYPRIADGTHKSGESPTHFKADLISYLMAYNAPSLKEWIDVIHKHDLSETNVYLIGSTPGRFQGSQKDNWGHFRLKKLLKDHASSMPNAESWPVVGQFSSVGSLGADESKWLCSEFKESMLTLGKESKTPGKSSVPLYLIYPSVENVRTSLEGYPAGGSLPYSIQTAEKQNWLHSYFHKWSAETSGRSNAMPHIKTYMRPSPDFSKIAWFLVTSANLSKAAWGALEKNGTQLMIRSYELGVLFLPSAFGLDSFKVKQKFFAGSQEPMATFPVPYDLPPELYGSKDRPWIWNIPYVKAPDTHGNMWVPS
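Steps: enzyme plus compound, 15 min RT; add biotin/phosphotyrosine-FITC oligonucleotide (15 nM final), react 5 min; add donor/acceptor beads (10 ug/ml final), 10 min; read AlphaScreen. Tdp1 at 1 nM final.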
An asterisk follows results filed as active; u = inconclusive; x = not tested or not shown. A selection: hits, their analogues and other compounds. The true share with any hit is near 19%. Unless noted, calls follow the shape of the dose curve; as a rule, active = well fitted curve in the direction sought with a large enough effect; inconclusive = small, poorly fitted or top-dose-only effect, or another doubt; inactive = no such curve, though single readings can be large; an effect the other way counts as inactive or inconclusive.

SMILES | HepG2 tox | DT40 TDP1 CPT | IL1B secr inh | TDP1 cell noCPT | TGFb SMAD3 inh | TDP1 inh
Cc1ccc(-c2nc3ccccn3c2Nc2ccc3c(c2)OCO3)o1 | -31.3% | u | x | u | u | 8.8%
CC(=O)NC12CC3CC(C1)CC(C(=O)Nc1nc4ccc(S(C)(=O)=O)cc4s1)(C3)C2 | -13.3% | -6.1% | -0.3 | -17.2% | 3.9% | 2.1%
CCN1CCN(c2nc(Nc3ccc(C)c(C)c3)nc(N)c2[N+](=O)[O-])CC1 | 14.8% | -22.5% | u | 23.1µM* | 15.5% | 5.3%
CCOC(=O)[C@]12CCCC=C1N(Cc1ccc(Cl)cc1Cl)C(=O)[C@H](CC(=O)NCc1ccccc1)C2 | x | u | 0.0 | u | x | x
O=C(C1CCN(S(=O)(=O)Cc2ccccc2)CC1)N1CCN(c2ncccn2)CC1 | -14.4% | -11.9% | 9.0 | -14.1% | -4.7% | -9.8%
CN(C(=O)c1ccc(NC(=O)Cc2ccc(NC(=O)C3CCN(C(=O)C4CC4)CC3)cc2)cc1)C1CCCC1 | -11.0% | -26.5% | -11.4 | -20.3% | 0.9% | x
CCCCOC(=O)Cn1c(=N)n(CCC)c2ccccc21 | -20.2% | 0.3% | 30.6 | -9.1% | -9.6% | 9.8%
CCCNC(=O)C1(C)CCCN(C(=O)COCc2ccccc2)C1 (stereo not drawn) | 5.6% | 4.8% | 0.0 | 15.4% | 14.0% | x
COc1ccc(OC)c(C(=O)CSc2nccc(-c3ccc(Br)cc3)n2)c1 | -40.2% | u | -14.2 | 29.1µM* | 0.1% | 2.8%
COc1cc2c(cc1OC)C(c1ccccc1)N(C(=O)CCl)CC2 (stereo not drawn) | -0.3% | 3.26µM* | -95.7* | 2.91µM* | -20.1% | 2.0%
Cc1cccc(Oc2ccc(NC(=O)CCC(=O)OCC(=O)c3ccc(Br)cc3)cc2)c1C | -90.6% | 13µM* | x | 11.6µM* | -4.9% | x
COc1ccc(C(=O)Nc2ccccc2C(N)=O)cc1 | -57.6% | u | -8.3 | -24.9% | -12.5% | 7.0%
Cc1nn(CC(=O)N2CCN(c3ccccn3)CC2)c(=O)c2cc3sccc3n12 | 2.6% | -22.3% | 17.9 | -1.7% | 3.5% | -0.3%
Cc1ncc(CO)c(/C=N/N=C/c2ccccc2O)c1O | -35.6% | -15.0% | -11.3 | -11.5% | -4.0% | 2.6%
CCC(CC)C(=O)Nc1cccc(C(=O)Nc2ccc3c(c2)OCO3)c1 | -1.8% | 25.9µM* | -16.8 | u | -0.6% | 0.0%
Cc1ccc(-c2ccc(=O)n(CCC(=O)N3CCN(c4ccccc4)CC3)n2)cc1 | -39.7% | 0.9% | u | u | 0.0% | x
COc1ccc2c(c1)O[C@H](c1ccc3c(c1)OCO3)[C@@H](OC(=O)NS(=O)(=O)c1ccc(F)cc1)C2=O | x | x | x | x | x | 1.2%
Nc1[nH]nc2nc3ccccc3nc12 | x | u | x | u | x | 7.1%
CCOC(=O)C1CCN(C(=O)Cn2ncc3c4ccccc4n(Cc4ccccc4)c3c2=O)CC1 | -30.8% | 8.2µM* | x | 7.31µM* | u | -2.5%
Cc1cccc(C)c1NC(=O)C(c1ccnc2ccccc12)n1c(=O)c(-c2ccccc2)nc2ccccc21 (stereo not drawn) | x | u | -20.4 | 14.6µM* | x | x
C#CCOCCOCCOCCNc1nc(N2CCN(C(=O)CCCCCCCCCCNC(=O)[C@H](CCCCN)n3cc(C[C@@H](C)CC)nn3)CC2)nc(N2CCN(C(=O)CCCCCCCCCCNC(=O)[C@@H]([C@H](C)O)n3cc(C)nn3)CC2)n1 | 12.6µM* | 4.61µM* | u | 5.17µM* | u | 9.8%
CCCCn1cc(S(=O)(=O)c2ccc(CC)cc2)c(=O)c2cc(F)c(N3CCOCC3)cc21 | 14.5% | u | x | 18.4µM* | -7.8% | -3.7%
COC(=O)C[C@H]1c2ccc(C(F)(F)F)cc2S(=O)(=O)N1Cc1ccccc1 | 4.3% | 0.9% | -1.8 | u | -1.5% | x
Cc1ccn2cc(C(=O)Nc3ccc4c(c3)OCCO4)nc2c1 | -36.7% | -23.7% | -89.1* | -26.7% | -6.2% | 3.8%
COc1ccccc1Nc1nnc(SCC(=O)NC2CC2)s1 | -2.5% | 11.0% | -19.8 | -15.8% | 22.2% | 2.1%
SMILES | HepG2 tox | DT40 TDP1 CPT | IL1B secr inh | TDP1 cell noCPT | TGFb SMAD3 inh | TDP1 inh
Cc1ccccc1OCC(=O)NCC(=O)OCc1cccc2ccccc12 | -1.2% | -13.5% | x | -0.1% | -2.5% | 0.2%
CC(C)(C)n1nnnc1C(c1cccnc1)N1CCN(C2CCCCC2)CC1 (stereo not drawn) | 9.2% | -1.2% | 8.5 | 2.0% | 12.3% | 5.2%
CC(=O)c1cccc(OCC(=O)Nc2cc(S(=O)(=O)N3CCOCC3)ccc2N2CCCC2)c1 | -23.1% | -12.2% | -1.8 | -4.4% | -3.1% | 2.5%
O=C(c1cccc(Br)c1)N1CCCc2ccccc21 | -3.5% | u | 36.5 | u | -14.7% | x
CCCCn1nnnc1C(c1ccccc1)N1CCN(CC)CC1 (stereo not drawn) | x | -22.4% | 33.8 | -11.2% | x | x
C[C@@H]1CN([C@H](C)CO)C(=O)c2cc(NC(=O)Cc3cn(C)c4ccccc34)ccc2O[C@H]1CN(C)S(=O)(=O)c1ccc(F)cc1 | -3.0% | u | -18.2 | u | -11.9% | 3.6%
Cc1cc(C(=O)N2CCCC(CO)(Cc3ccc(F)cc3)C2)c(C)o1 (stereo not drawn) | -4.5% | 23.1µM* | -25.2 | 23.1µM* | -17.1% | 7.2%
